Records with an inconclusive call do not appear. A number with no mark means an inactive call. Activity calls are given as the source filed them. The call rests on the fitted dose curve; in most records, active means well fitted inhibition curve with a large enough effect; inconclusive means small, poorly fitted or top-dose-only effect; inactive means flat fitted curve, though single readings scatter.
test system: NIH3T3; experiment: Cytotoxic Profiling of Annotated Libraries Using Quantitative High-Throughput Screening (AID 1296008); details: Five cell lines viability, CellTiter-Glo ATP luminescence, 48-72 h; max response: hits give low values; further: nearly all actives have a fitted effect of over 60% in size
Outline: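 Compounds were pin-transferred onto cells and incubated 48 or 72 hr at 37 degree Celsius, 95% humidity. CellTiter-Glo was added, plates sat 10 min at room temperature, then ATP-coupled luminescence was imaged as the viability read-out.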
On the % scale 0 is the no-effect control and ±100 the full control effect; potency means the concentration at half of the fitted maximal effect.

**Q.** Which max response does the source give for `COc1cc(C#N)ccc1S(=O)(=O)Nc1ccc2c(c1)cc(C)c(=O)n2C` here?
**A.** -0.625%

**Q.** With `C=C1C(=O)O[C@@H]2[C@H]1CCC(C)=C(CCC(=O)O)[C@@]2(C)O` as the compound, how does the max response read?
**A.** -62.1%

**Q.** With `NC(N)=N/N=C/c1ccccc1Cl` as the compound, how does the max response read?
**A.** -25.1%

**Q.** Which max response does the source give for `C=C1C(=O)OC2CC3(C)C(O)C(=O)C=C(C)C3CC12` (stereo not given) here?
**A.** -22.8%

**Q.** Which max response does the source give for `CC(C)c1ccc(-c2cc(=O)c3ccccc3o2)cc1` here?
**A.** -24.9%

**Q.** With `COc1ccc(Cl)c(Nc2ncnc3cc(OCC4CCN(C)CC4)c(OC)cc23)c1` as the compound, how does the Potency read?
**A.** 7.31 µM (active)

**Q.** `O=S(=O)(Nc1ccccc1N1CCCCC1)c1ccc(Cl)s1` was tested. Which max response did it give?
**A.** -6.22%

**Q.** With `CC(=O)Nc1cccc(-c2csc(Nc3cc(C)ccn3)n2)c1` as the compound, how does the max response read?
**A.** -21%

**Q.** `COc1cc2ncnc(Nc3cccc(I)c3)c2cc1OC` was tested. Which outcome did it give?
**A.** inactive

**Q.** For `OC1CCC(Nc2nc(-c3ccccc3)nc3[nH]ccc23)CC1` (stereo not given), which max response is on record?
**A.** -18.3%

**Q.** Which max response does the source give for `C=CC(C)(C)C12CC3C(=O)N4C(CC5(C(C)(C)C=C)c6ccccc6NC45)C(=O)N3C1Nc1ccccc12` (stereo not given) here?
**A.** 1.64%

**Q.** `CN1CCN(C(=O)CN[C@@H]2C[C@H]2c2ccc(OCc3ccccc3)cc2)CC1` was tested. Which max response did it give?
**A.** -9.45%

**Q.** How did the Potency turn out when `Cn1c(=O)c(F)c(Nc2ccc(I)cc2F)c2c(=O)n(CC(O)CO)cnc21` (stereo not given) was run?
**A.** 1.3 µM (active)

**Q.** `CCNc1nc(Nc2cc(F)c(C(=O)N3CCOCC3)cc2OC)ncc1C(F)(F)F` was tested. Which max response did it give?
**A.** -2.73%

**Q.** `COc1cc(F)c(F)c(Nc2ccc(I)cc2F)c1NS(=O)(=O)C1(CC(O)CO)CC1` (stereo not given) was tested. Which Potency did it give?
**A.** 5.17 µM (active)
